# Source: PubChem BioAssay
# Most compounds without a hit are left out; they make up all but 8.1% or so of the library.
# KB-V1 cytotox: KB-V1 MDR subline cytotoxicity; 3.4% of 400,000 active; Potency, µM (top dose mostly 46.1 µM), actives largely listed as cytotoxic; KB-V1 MDR cells viability, CellTiter-Glo, 72 h; AID 1347076; further: on the % scale 0 is the no-effect control and ±100 the full control effect; nearly all actives have a fitted effect of over 60% in size
#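 KB-V1, DMEM (no phenol red) + 10% FBS; cpd pin-transferred, titration series; 72 h, 37 degrees C; CellTiter-Glo, luminescence. Data normalized, curve-fit.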
# ELG1 DNA repair: blocks ELG1-dependent DNA repair in HEK293T cells | AID 504467 | Potency, µM (doses to about 46.1 µM), for inactives: at the top dose activity change, negative = inhibition, hits mostly inhibitors | HEK293T ELG1-luciferase reporter, luminescence, 16 h; DNA damage induced by 5-fluorouridine | 2.3% of 330,000 active; further: on the % scale 0 is the no-effect control and ±100 the full control effect; nearly all actives have a fitted effect of over 55% in size
#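 Reporter activity after DNA damage by 5-fluorouridine is monitored. Compound-treated cells incubate 16 hr at 37 °C, then ONE-Glo is added for 30 min before luminescence reading.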
# SW480 rerep: DNA re-replication induction in SW480 cells | SW480 DNA re-replication, Hoechst DNA content imaging, 48 h | Potency, µM (series often up to 46.1 µM), inactives show at the highest dose re-replication activation, hits mostly activators | 1.8% of 340,000 active; further: % of control where 0% means no effect; nearly all actives have a fitted effect of over 55% in size
#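 DNA re-replication was detected as more nuclei of elevated Hoechst intensity after 48 hr exposure to compound (23 nL pinned per well of 250 cells).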
# MCF10A rereplic: DNA re-replication induction in MCF 10a cells; MCF 10A DNA re-replication, Hoechst nuclear intensity, 48 h; Potency, µM (titrated, usually from 46.1 µM), for inactives: at the highest dose activity, positive = re-replication, usual class: activators; 2.9% of 350,000 active; AID 624296; further: % of control where 0% means no effect; nearly all actives have a fitted effect of over 50% in size
# KB-3-1 tox: KB-3-1 parental cell cytotoxicity; KB-3-1 viability, CellTiter-Glo ATP luminescence, 72 h; Potency, µM (top dose mostly 46.1 µM), most hits filed as cytotoxic; 1.4% of 400,000 active; AID 1347075; further: on the % scale 0 is the no-effect control and ±100 the full control effect; nearly all actives have a fitted effect of over 60% in size
#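 Here the drug-naive KB-3-1 line serves as comparator for MDR sub-line selectivity; cells received compound titrations, 72 h at 37 °C, then CellTiter-Glo readout.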
# Numbers without * were called inactive; i = inactive; ? = inconclusive; . = not tested or not shown; [ ] = remark or other dose. The call rests on the fitted dose curve; in most records, active means well fitted curve in the direction sought with a large enough effect; inconclusive means small, poorly fitted or top-dose-only effect, or another doubt; inactive means no such curve, though single readings can be large; an effect the other way counts as inactive or inconclusive. Potency means the concentration at half of the fitted maximal effect.
SMILES,KB-V1 cytotox,ELG1 DNA repair,SW480 rerep,MCF10A rereplic,KB-3-1 tox
O=C(CN1C(=O)C2CCCCC2C1=O)OCc1nnc(-c2ccccc2)o1 (stereo unspecified),i,12%,-7%,-1%,i
COc1ccc(OC)c(S(=O)(=O)Nc2ccc3oc4c(c3c2)C(=O)CCC4)c1,23µM*,?,5%,3%,i
CCN(CC(=O)Nc1sc2c(c1C#N)CCC(C)C2)Cc1nc2ccccc2c(=O)[nH]1 (stereo unspecified),i,13µM*,18%,59%,i
CCNC(=O)Nc1ccccc1C(=O)OC,i,?,-6%,16%,i
CCN(CC)S(=O)(=O)c1ccc(/C=C/C(=O)Nc2cccc(F)c2)cc1,i,13µM*,-4%,3%,i
O=C(O)CSc1nc(-c2ccc(Cl)cc2)nc2c1oc1ccccc12,i,-14%,165%,23µM*,i
CC1(C)Cc2nc3sc4c(=O)n(CC(N)=O)cnc4c3cc2CO1,i,?,-2%,-11%,i
CC(C)(C)c1ccc(C(=O)c2c[nH]c(C(=O)NCCCN3CCOCC3)c2)cc1,18µM*,17%,8%,?,i
CCSc1nc2ccccc2n1C(=O)/C=C\c1ccc(OC)c(OC)c1,?,?,8.2µM*,4.1µM*,?
CC(=O)Nc1ccc(-c2csc(NC(=O)CCCc3cccs3)n2)cc1,i,18µM*,0%,?,i
Cc1cc(NCc2ccccc2Cl)n2nnnc2n1,i,10%,-7%,-1%,i
N#C/C(=C\c1ccc(O)c([N+](=O)[O-])c1)C(=O)NCc1ccccc1,i,?,2%,?,?
CCN1C=C(Cc2cccs2)C2=C(C1)C(c1cccs1)C(C#N)=C(N)O2 (stereo unspecified),i,?,25%,21µM*,?
N#Cc1c[nH]n2c(NC3CCCC3)c(-c3ccc(Br)cc3)nc12,i,.,.,.,i
Cc1cccc(N(C(=O)CNC(=O)c2cccs2)C(C(=O)NC2CCCC2)c2cccnc2)c1 (stereo unspecified),?,8%,-3%,3%,i
CCCC1=C(C(=O)OCC)C(c2ccc(NC(C)=O)cc2)NC(=O)N1 (stereo unspecified),?,11%,0%,?,i
N=c1c(S(=O)(=O)c2ccccc2)cc2c(=O)n3ccccc3nc2n1C1CCCCC1,?,.,5%,-1%,i
CCc1cc2c(=O)c(-c3cnn(-c4ccccc4)c3)c(C(F)(F)F)oc2c(CN(C)C)c1O,1.8µM*,-1%,-7%,-6%,i
COc1cc(/C=C2\SC(=Nc3cccnc3)NC2=O)cc(OC)c1OC,i,20%,2%,3.7µM*,i
COc1ccc(CC(=O)NNC2=Nc3cccc4cccc2c34)cc1,i,0%,16µM*,21µM*,i
Cn1c(-c2c(N)n(C3CCCC3)c3nc4ccccc4nc23)nc2ccccc21,21µM*,?,12µM*,5.2µM*,16µM*
Cc1nn(C)c(C(=O)Sc2cccc(Cl)c2)c1[N+](=O)[O-],i,3%,?,18µM*,i
COCC(=O)OC1CCn2c1nc1c2C(=O)C(C)=C(NC(C)=O)C1=O (stereo unspecified),i,.,1.5µM*,9.2µM*,?
Cc1cc[n+](-c2ccccc2)c2ccccc12,i,10µM*,-1%,-3%,?
Oc1ccc(CN2CCCCC2)c2cccnc12,?,?,7%,-1%,?
SMILES,KB-V1 cytotox,ELG1 DNA repair,SW480 rerep,MCF10A rereplic,KB-3-1 tox
CCN(C(=S)NC(=O)C1CCCC1)C1CCCCC1,i,-3%,2%,-5%,i
CC(C)CNC(=O)c1cccc(NC(=O)Cc2ccc(Cl)cc2)c1,5.8µM*,?,-127%,-72%,?
COC(=O)C1=CN(CC2CCCO2)C=C(C(=O)OC)C1c1ccccc1C(F)(F)F (stereo unspecified),i,-6%,?,?,i
O=C(Nc1cccc(Cl)c1)Nc1cc(S(=O)(=O)N2CCCCC2)ccc1Cl,?,?,?,6.5µM*,?
O=C(Nc1cccc(-c2nnc(-c3ccccc3)o2)c1)c1ccco1,2.9µM*,-21%,-7%,14%,i
COc1ccc2c(C)c(Cl)c(=O)oc2c1,i,21%,1%,0%,i
O=C(O)c1ccc(S(=O)(=O)/N=C2\C=C(Nc3ccccc3F)C(=O)c3ccccc32)cc1,?,?,6.5µM*,1.5µM*,?
Cc1ccc(-c2nn(-c3ccccc3)cc2C(=O)Nc2ccc(C(=O)O)cc2)cc1,?,?,-4%,-21%,i
CSc1ccccc1NC(=O)CN(C)C(=O)C1CCN(C(=O)Nc2ccccc2)CC1,i,13%,2.3µM*,15%,i
Cc1c(C(=O)Nc2ccccc2)cn2c(nc3ccccc32)c1C#N,i,4%,?,?,i
Cc1ccccc1C(O)c1ccncc1 (stereo unspecified),i,-5%,-1%,-14%,i
CS(=O)(=O)N1CCN(c2ccccc2NC(=O)c2cc3ccccc3o2)CC1,?,21µM*,-11%,-2%,i
CCn1nnc(-c2ccccc2NC(=O)c2ccc(-n3cnnn3)cc2)n1,i,-10%,-2%,?,i
CCN(CC)C(=O)c1ccc2nc3ccccc3nc2c1,16µM*,?,5.2µM*,?,5.8µM*
Cc1ccc(-c2cc(C(F)F)n3ncc(C(=O)N4CCCc5ccccc54)c3n2)cc1,i,-28%,-3%,18%,i
O=C(c1cn(-c2ccccc2)nc1-c1ccc(Br)cc1)N1CCOCC1,?,-16%,23µM*,5%,i
Nc1cc(=O)[nH]c(SCCOc2ccccc2)n1,5.2µM*,5%,0%,3%,?
Cc1cccn2c(=O)c3cc(C#N)c(=NC(=O)c4ccco4)n(Cc4ccco4)c3nc12,i,0%,8%,9%,?
CC(=O)Nc1ccc(S(=O)(=O)NC2=C(N3CCN(C)CC3)C(=O)c3ccccc3C2=O)cc1,i,18µM*,?,22%,i
CCn1c(SCC(=O)OC)nnc1-c1ccc(C)cc1,?,?,-5%,-3%,i
CCCCOc1ccccc1C1C(C(=O)OC)=CN(CC)C=C1C(=O)OC,i,-10%,12µM*,?,i
